About 21,000 targets were measured; listed, in parts, are those with the largest changes and a random draw of the rest.
Compound: Cc1cc(ccc1-c1ccccc1)C(=O)N1CCCN(CC1)C(=O)CCl [compound 10]
Test: probe-labelled cysteine peptide fold change vs DMSO (competition) (log2 fold change); higher = less target engagement (more negative = stronger competition)
Conditions: THP-1, incubation time: 4 h
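Further: competitive profiling in live THP-1 cells: cysteine peptides tagged with an iodoacetamide desthiobiotin (IA-DTB) probe, intensity after compound treatment relative to DMSO-treated cells.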

In the case of “PTPN11_Q06124_318_CNNSKPK (UniProt Q06124)”, the “probe-labelled cysteine peptide fold change” value (10 µM) is reported as -0.31 and the “probe-labelled cysteine peptide fold change” value (50 µM) is reported as -1.11.
“RAI14_Q9P0K7_139_TALHYAAAQGCLQAVQILCEHK (UniProt Q9P0K7)” was tested, and the “probe-labelled cysteine peptide fold change” value (10 µM) was 0.0635 and the “probe-labelled cysteine peptide fold change” value (50 µM) was -0.0217.
With “RAB10_P61026_124_CDMDDK (UniProt P61026)” the “probe-labelled cysteine peptide fold change” value (10 µM) was -0.104 and the “probe-labelled cysteine peptide fold change” value (50 µM) was 0.0844.
“RASSF5_Q8WWW0_225_NCLGMK (UniProt Q8WWW0)” was tested, and the “probe-labelled cysteine peptide fold change” value (10 µM) was -0.275 and the “probe-labelled cysteine peptide fold change” value (50 µM) was -0.844.
“PSME4_Q14997_718_QGYTLSCNLLHHLLR (UniProt Q14997)” was tested, and the “probe-labelled cysteine peptide fold change” value (10 µM) was 0.366 and the “probe-labelled cysteine peptide fold change” value (50 µM) was 0.173.
“PYCR1_P32322_262_SLLINAVEASCIR (UniProt P32322)” was tested, and the “probe-labelled cysteine peptide fold change” value (10 µM) was 0.0279 and the “probe-labelled cysteine peptide fold change” value (50 µM) was 0.0718.
For “PRKCD_Q05655_127_VLMSVQYFLEDVDCK (UniProt Q05655)”, the “probe-labelled cysteine peptide fold change” value (10 µM) was -0.226 and the “probe-labelled cysteine peptide fold change” value (50 µM) was -0.31.
In the case of “PSMC3_P17980_240_ACAAQTK (UniProt P17980)”, the “probe-labelled cysteine peptide fold change” value (10 µM) is reported as -0.0208 and the “probe-labelled cysteine peptide fold change” value (50 µM) is reported as -0.0025.
With “QDPR_P09417_161_GAVHQLCQSLAGK (UniProt P09417)” the “probe-labelled cysteine peptide fold change” value (10 µM) was 0.0328 and the “probe-labelled cysteine peptide fold change” value (50 µM) was 0.165.
“PSMD11_O00231_202_TTANAIYCPPK (UniProt O00231)” was tested, and the “probe-labelled cysteine peptide fold change” value (10 µM) was 0.077 and the “probe-labelled cysteine peptide fold change” value (50 µM) was 0.248.
With “PRKD2_Q9BZL6_169_CDGCGLNYHK (UniProt Q9BZL6)” the “probe-labelled cysteine peptide fold change” value (10 µM) was -0.0725 and the “probe-labelled cysteine peptide fold change” value (50 µM) was 0.00149.
For “RDH13_Q8NBN7_30_DYVTGGACPSK (UniProt Q8NBN7)”, the “probe-labelled cysteine peptide fold change” value (10 µM) was -0.162 and the “probe-labelled cysteine peptide fold change” value (50 µM) was -0.083.
“RFC3_P40938_32_NLVQCGDFPHLLVYGPSGAGK (UniProt P40938)” was tested, and the “probe-labelled cysteine peptide fold change” value (10 µM) was -0.122 and the “probe-labelled cysteine peptide fold change” value (50 µM) was 0.124.
With “RHOC_P08134_16_KLVIVGDGACGK<|>RHOA_P61586_16_KLVIVGDGACGK (UniProt P61586+P08134)” the “probe-labelled cysteine peptide fold change” value (10 µM) was -0.0365 and the “probe-labelled cysteine peptide fold change” value (50 µM) was -0.193.
“PSME4_Q14997_637_CCPEESLK (UniProt Q14997)” was tested, and the “probe-labelled cysteine peptide fold change” value (10 µM) was -0.0784 and the “probe-labelled cysteine peptide fold change” value (50 µM) was -0.446.
With “PTPN12_Q05209_164_ISCEDEQAR (UniProt Q05209)” the “probe-labelled cysteine peptide fold change” value (10 µM) was 0.159 and the “probe-labelled cysteine peptide fold change” value (50 µM) was 0.15.
With “PRPS2_P11908_165_NCIIVSPDAGGAKR (UniProt P11908)” the “probe-labelled cysteine peptide fold change” value (10 µM) was 0.121 and the “probe-labelled cysteine peptide fold change” value (50 µM) was -0.113.
In the case of “PRKCD_Q05655_261+264_CEDCGMNVHHK (UniProt Q05655)”, the “probe-labelled cysteine peptide fold change” value (10 µM) is reported as -0.702 and the “probe-labelled cysteine peptide fold change” value (50 µM) is reported as -1.69.
In the case of “PRKDC_P78527_373_GYGLFAGPCK (UniProt P78527)”, the “probe-labelled cysteine peptide fold change” value (10 µM) is reported as -0.037 and the “probe-labelled cysteine peptide fold change” value (50 µM) is reported as 0.131.
In the case of “PRMT5_O14744_622_KVWYEWAVTAPVCSAIHNPTGR (UniProt O14744)”, the “probe-labelled cysteine peptide fold change” value (10 µM) is reported as -0.0156 and the “probe-labelled cysteine peptide fold change” value (50 µM) is reported as 0.0576.
With “QARS_P47897_665_GPSGCVESLEVTCR (UniProt P47897)” the “probe-labelled cysteine peptide fold change” value (10 µM) was -0.11 and the “probe-labelled cysteine peptide fold change” value (50 µM) was 0.446.
With “RBBP5_Q15291_100_LVSASTDNIVSQWDVLSGDCDQR (UniProt Q15291)” the “probe-labelled cysteine peptide fold change” value (10 µM) was 0.121 and the “probe-labelled cysteine peptide fold change” value (50 µM) was 0.0651.
In the case of “REEP5_Q00765_18_NCMTDLLAK (UniProt Q00765)”, the “probe-labelled cysteine peptide fold change” value (10 µM) is reported as -0.872 and the “probe-labelled cysteine peptide fold change” value (50 µM) is reported as -1.97.
In the case of “PTPMT1_Q8WUK0_127+132_YQSLGQCVYVHCK (UniProt Q8WUK0)”, the “probe-labelled cysteine peptide fold change” value (10 µM) is reported as 0.0587 and the “probe-labelled cysteine peptide fold change” value (50 µM) is reported as -0.0194.
In the case of “RARS2_Q5T160_479_LHSLEETFGCGYLNDFNTACLQEPQSVSILQHLLR (UniProt Q5T160)”, the “probe-labelled cysteine peptide fold change” value (10 µM) is reported as -0.037 and the “probe-labelled cysteine peptide fold change” value (50 µM) is reported as 0.0628.
“PRKDC_P78527_1364_DLCNTHLMR (UniProt P78527)” was tested, and the “probe-labelled cysteine peptide fold change” value (10 µM) was -0.0526 and the “probe-labelled cysteine peptide fold change” value (50 µM) was -0.0393.
For “RHOG_P84095_18_TCLLICYTTNAFPK (UniProt P84095)”, the “probe-labelled cysteine peptide fold change” value (10 µM) was -0.108 and the “probe-labelled cysteine peptide fold change” value (50 µM) was 0.0979.
For “PTPRC_P08575_610_SCNLDEQQELVERDDEK (UniProt P08575)”, the “probe-labelled cysteine peptide fold change” value (10 µM) was -0.427 and the “probe-labelled cysteine peptide fold change” value (50 µM) was -1.12.
In the case of “RFC3_P40938_32_NLVQCGDFPHLLVYGPSGAGKK (UniProt P40938)”, the “probe-labelled cysteine peptide fold change” value (10 µM) is reported as -0.11 and the “probe-labelled cysteine peptide fold change” value (50 µM) is reported as -0.186.
With “PRR14L_Q5THK1_1483_DTESCTSPCLLGAPR (UniProt Q5THK1)” the “probe-labelled cysteine peptide fold change” value (10 µM) was -0.528 and the “probe-labelled cysteine peptide fold change” value (50 µM) was -1.12.
For “RLF_Q13129_1494_VCQTADTQGHEHQTTR (UniProt Q13129)”, the “probe-labelled cysteine peptide fold change” value (10 µM) was 0.131 and the “probe-labelled cysteine peptide fold change” value (50 µM) was -0.309.
“RMND5A_Q9H871_328+336_CWYHSIFACPILR (UniProt Q9H871)” was tested, and the “probe-labelled cysteine peptide fold change” value (10 µM) was -0.0698 and the “probe-labelled cysteine peptide fold change” value (50 µM) was -0.177.
With “RB1CC1_Q8TDY2_603_VPLLCDFEPLHQHVLALHNLVK (UniProt Q8TDY2)” the “probe-labelled cysteine peptide fold change” value (10 µM) was -0.156 and the “probe-labelled cysteine peptide fold change” value (50 µM) was -1.09.
For “RAB29_O14966_127_CDLSPWAVSR (UniProt O14966)”, the “probe-labelled cysteine peptide fold change” value (10 µM) was -0.0495 and the “probe-labelled cysteine peptide fold change” value (50 µM) was 0.0455.
“PRKCSH_P14314_39_GVSLTNHHFYDESKPFTCLDGSATIPFDQVNDDYCDCK (UniProt P14314)” was tested, and the “probe-labelled cysteine peptide fold change” value (10 µM) was -0.151 and the “probe-labelled cysteine peptide fold change” value (50 µM) was -1.07.
With “PUM1_Q14671_980_CIECVQPQSLQFIIDAFK (UniProt Q14671)” the “probe-labelled cysteine peptide fold change” value (10 µM) was 0.213 and the “probe-labelled cysteine peptide fold change” value (50 µM) was -0.0133.
For “RANGAP1_P46060_169_ILAAALTECHRK (UniProt P46060)”, the “probe-labelled cysteine peptide fold change” value (10 µM) was -0.159 and the “probe-labelled cysteine peptide fold change” value (50 µM) was -0.379.
With “QSOX1_O00391_110_AWRPALYLAALDCAEETNSAVCR (UniProt O00391)” the “probe-labelled cysteine peptide fold change” value (10 µM) was -0.147 and the “probe-labelled cysteine peptide fold change” value (50 µM) was -0.174.

From the supplement of paper PMC12067093, “Discovery and optimisation of a covalent ligand for TRIM25 and its application to targeted protein ubiquitination” (Chemical Science, 2025)
